Results as given in PubChem BioAssay (Tox21).
A number with no mark means an inactive call. Active and inactive are the calls of the source. Calls follow the shape of the full dose curve.

biological target: Muscarinic acetylcholine receptor M1 (Homo sapiens) (UniProt P11229); experiment: Cholinergic receptor muscarinic 1 (CHRM1) small molecule agonists, cell-based qHTS assay (AID 1963589); settings: CHRM1-CHO cells, agonist mode, calcium flux fluorescence; series mostly up to 76.8 µM; activation: at the top concentration; also: nearly all actives have a fitted effect of over 35% in size
From the text: National Center for Advancing Translational Sciences [NCATS]
Division of Preclinical Innovation [DPI]
U.S. Environmental Protection Agency [EPA]
National Institutes of Environmental Health Sciences [NIEHS]
National Toxicology Program [NTP]
U.S. Food and Drug Administration [FDA]
The CHRM1 is a muscarinic receptor. This receptor plays a crucial role in learning and memory processes and has long been identified as a promising therapeutic target for the improvement of cognitive decline in Alzheimer's disease (AD). The CHRM1-CHO cell line stably expressing human muscarinic acetylcholine receptor M1 (CHRM1) can be used for screening agonists and antagonists of interactions between CHRM1 and its ligands. The CHRM1-CHO Calcium Flux Assay is a homogeneous fluorescence-based assay for detecting the intracellular calcium level using FDSS kinetic plate reader system.
CHRM1-CHO cells were dispensed at 1000 cells/3uL/well in 1536-well black-clear bottom plates using a Multidrop Dispenser. After the assay plates were incubated at a 37 C/5% CO2 incubator for 18 h, 3 uL of Dye Loading Buffer was transferred to the assay plate by a Flying Reagent Dispenser. The assay plates were incubated at 37 C for 1h. For agonist mode, 23 nL of compounds dissolved in DMSO, positive controls or DMSO only was transferred to the assay plate by a pin tool. […] Each test compound was measured at 15 concentrations in three independent runs.
% is scaled to controls: 0 for no effect and ±100 for the full control effect; potency is read from the fitted curve at half-maximal effect.

Sequence of Muscarinic acetylcholine receptor M1 (Homo sapiens) (P11229 whole entry, looked up): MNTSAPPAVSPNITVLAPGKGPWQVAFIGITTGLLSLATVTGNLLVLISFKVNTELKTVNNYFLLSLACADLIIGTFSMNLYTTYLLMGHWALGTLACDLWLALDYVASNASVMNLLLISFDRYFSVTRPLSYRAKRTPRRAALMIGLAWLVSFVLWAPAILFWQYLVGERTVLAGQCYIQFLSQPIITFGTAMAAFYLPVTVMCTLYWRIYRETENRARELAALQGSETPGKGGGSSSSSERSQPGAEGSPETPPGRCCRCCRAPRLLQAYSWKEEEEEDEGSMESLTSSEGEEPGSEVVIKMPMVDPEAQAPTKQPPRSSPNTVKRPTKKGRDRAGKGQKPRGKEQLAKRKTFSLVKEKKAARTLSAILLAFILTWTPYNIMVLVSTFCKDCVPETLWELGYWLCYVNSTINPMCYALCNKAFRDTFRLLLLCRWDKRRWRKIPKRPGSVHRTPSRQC

Compound | activation | Potency
O=C(O)COc1nc(Cl)c(Cl)cc1Cl | -5.49% | 
CC(C)CC(C)Nc1ccc(Nc2ccccc2)cc1 (stereo not given) | 0.212% | 
Clc1ccc(C(Cl)(Cl)Cl)cc1Cl | -0.161% | 
CC(C)C1CCC(Cc2ccc(Cl)cc2)C1(O)Cn1cncn1 (stereo not given) | 5.2% | 
NC(=O)CI | -0.128% | 
CCCOC(=O)Cc1ccc(OCC(=O)N(CC)CC)c(OC)c1 | -0.219% [at 35.3 µM] | 
O=C1NCN(c2ccccc2)C12CCN(CC1COc3ccccc3O1)CC2 (stereo not given) | 18.6% [at 35.3 µM] | 
CN1CCc2cc3c(cc2C1O)OCO3 (stereo not given) | -1.09% | 
CC(c1ccccc1)(c1ccc(O)cc1)c1ccc(O)cc1 | -0.0795% | 
c1ccc2c(c1)[nH]c1cnccc12 | -1.08% | 
ClCc1cccc(Cl)c1 | 1.35% [at 35.3 µM] | 
O=[N+]([O-])c1ccc(CCl)cc1 | -0.151% | 
CCN(CC)c1c([N+](=O)[O-])cc(C(F)(F)F)c(N)c1[N+](=O)[O-] | -0.113% | 
BrCCCCCCBr | 0.347% | 
C=CC[C@]1(O)CC[C@H]2[C@@H]3CCC4=CC(=O)CCC4=C3C=C[C@@]21C | 1.69% [at 35.3 µM] | 
C#CC(C)(C)O | -0.347% | 
O=C(O)c1ccc2[nH]cc(CCCCN3CC=C(c4ccccc4)CC3)c2c1 | -0.764% [at 35.3 µM] | 
COC1=CC(=O)O[C@@H](/C=C/c2ccc3c(c2)OCO3)C1 | -1.21% | 
CCCN(CCCl)c1c([N+](=O)[O-])cc(C(F)(F)F)cc1[N+](=O)[O-] | -0.163% | 
C#CCN1C(=O)COc2cc(F)c(N3C(=O)C4=C(CCCC4)C3=O)cc21 | -0.235% | 

Compound | activation | Potency
COC(=O)/C=C(\C)OP(=O)(OC)OC | -0.058% | 
CC(C)CP(=S)(S)CC(C)C | -0.0559% | 
CCCCCCCCCC(=O)O[C@H]1CC[C@H]2[C@@H]3CCC4=CC(=O)CC[C@@H]4[C@H]3CC[C@]12C | -0.349% [at 35.3 µM] | 
CCCCCCCCCCCCN=C(N)N | -0.462% [at 2.72 µM] | 
CCOP(=O)(Sc1ccccc1)Sc1ccccc1 | 1.61% | 
CN(C)S(=O)(=O)N(SC(F)(Cl)Cl)c1ccccc1 |  | 43.6 µM (active)
COP(=S)(OC)Oc1ccc([N+](=O)[O-])cc1Cl | 3.34% | 
CC(=O)OC(c1ccccc1)C(Cl)(Cl)Cl (stereo not given) | -1.01% | 
CCOP(=S)(OCC)SCSCC | -0.0743% | 
COC(=O)N(OC)c1ccccc1COc1ccn(-c2ccc(Cl)cc2)n1 | -0.572% | 
N#Cc1cc(I)c(O)c(I)c1 | 1.96% | 
Nc1ccccc1-c1ccccc1 | -0.453% | 
Nc1c(Br)cc(Br)c2c1C(=O)c1ccccc1C2=O | -0.118% [at 15.8 µM] | 
N#C/C=C/c1ccccc1 | -0.718% | 
N#Cc1ccc(N(CC(N)=O)CC(F)(F)F)cc1C(F)(F)F | 0.59% | 
CCCCCCCCBr | -0.286% | 
CC(C)(C)c1ccc(O)cc1 |  | inactive
NCCc1cc(O)c(O)cc1O | -0.531% [at 35.3 µM] | 
[Cl][Sb]([Cl])[Cl] | -0.239% | 
O=C1OC(CCN2CCCCC2)OC1(c1ccccc1)c1ccccc1 (stereo not given) | -0.0508% [at 35.3 µM] | 
